Hits are enriched below; roughly 21% of the tested compounds scored in any of these assays.
RORgamma inh = ROR gamma (mouse) transcription inhibition | P51450 | Drosophila S2 Gal4-RORgamma UAS-luciferase reporter, 20 h | Potency, µM (titrated, usually from 53.6 µM), hits mostly inhibitors | 5.4% of 310,000 active | AID 2551; note: nearly all actives have a fitted effect of over 60% in size
Target sequence (P51450 whole entry, looked up, the tested form may be a part): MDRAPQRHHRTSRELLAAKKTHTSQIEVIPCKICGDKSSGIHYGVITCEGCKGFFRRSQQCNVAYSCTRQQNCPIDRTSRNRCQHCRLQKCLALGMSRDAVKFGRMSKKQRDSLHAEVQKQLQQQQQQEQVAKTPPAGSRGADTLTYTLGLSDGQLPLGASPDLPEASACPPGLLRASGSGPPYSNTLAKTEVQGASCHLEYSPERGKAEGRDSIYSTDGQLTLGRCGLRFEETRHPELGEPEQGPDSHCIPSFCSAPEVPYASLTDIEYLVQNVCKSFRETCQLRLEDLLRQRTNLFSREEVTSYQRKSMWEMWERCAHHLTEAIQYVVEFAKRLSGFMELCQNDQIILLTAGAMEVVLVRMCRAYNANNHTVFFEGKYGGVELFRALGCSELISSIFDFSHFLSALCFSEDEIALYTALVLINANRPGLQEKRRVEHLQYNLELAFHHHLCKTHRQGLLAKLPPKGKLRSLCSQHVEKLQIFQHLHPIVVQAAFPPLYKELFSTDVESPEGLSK
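Stable Schneider cell line, Gal4 DNA-binding domain fused to ROR gamma, UAS-luciferase. Cmpd 1 hr RT → CuSO4 700 uM final → 20 hr RT → luciferase reagent 10 min → luminescence.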
IL1B secr inh = blocks inflammasome-driven IL-1 beta release. THP-1 LPS/ATP IL-1B secretion, AlphaLISA, 16 h; active compounds read low. activity change, % at 57.5 µM. 4.7% of 360,000 active. AID 743279; in the data active = activity change below about -50%; inconclusive = mostly about -30% to -49%
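Secreted IL-1B measured by AlphaLISA bead assay after 16 h compound exposure of THP-1 cells; compounds (final up to 57.5 uM) added 1 h before LPS (250 ng/mL) and ATP (1.25 mM) stimulation; lower signal means less secretion.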
VP16 counter = counter-screen for ROR gamma inhibitors: Gal4-VP16 reporter; Drosophila S2 Gal4-VP16 UAS-luciferase, luminescence, 20 h; Potency, µM (titrated, usually from 53.6 µM), usual class: inhibitors; 3.5% of 310,000 active;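 note: Gal4-VP16 expression switched on by copper sulfate through the metallothionein promoter; nearly all actives have a fitted effect of over 50% in size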
DT40 TDP1 CPT = DT40-hTDP1 cell growth loss with CPT. 12% of 420,000 active. AID 686979. chicken DT40 Tdp1-/-;hTDP1 cells + 20 nM CPT, ATP luminescence, 48 h. Potency, µM (top dose mostly 46.2 µM), actives largely listed as inhibitors; note: nearly all actives have a fitted effect of over 55% in size
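Chicken DT40 Tdp1-/- cells complemented with human TDP1, 400 cells/well, exposed to compounds plus 20 nM camptothecin for at least 48 h at 37 C; viability read as ATP content by CellTiter-Glo luminescence.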
ELG1 DNA repair = blocks ELG1-dependent DNA repair in HEK293T cells. HEK293T ELG1-luciferase reporter, luminescence, 16 h; DNA damage induced by 5-fluorouridine. Potency, µM (series often up to 46.1 µM), usual class: inhibitors. 2.3% of 330,000 active; note: nearly all actives have a fitted effect of over 55% in size
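Luminescence from the luciferase reporter, measured 30 min after ONE-Glo reagent at room temperature, was the read-out. Beforehand, 2,000 cells per well were exposed for 16 hr at 37 °C to 5-fluorouridine together with compound or vehicle.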
DT40 TDP1 no CPT = qHTS for Inhibitors of human tyrosyl-DNA phosphodiesterase 1 (TDP1): qHTS in cells in absence of CPT; 15% of 420,000 active; AID 686978, 2013; DT40 Tdp1-/- hTDP1 cells, no CPT, ATP luminescence, 48 h; Potency, µM (series often up to 46.2 µM), hits mostly inhibitors; note: nearly all actives have a fitted effect of over 55% in size
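A cellular qHTS used chicken DT40 cells lacking endogenous Tdp1 but carrying stably transfected human TDP1. Compounds were applied without camptothecin, and cell growth kinetics were judged by ATP-dependent luminescence after ≥48 hr.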
A number is an active result; i = inactive; ? = inconclusive; nt = no result shown; ! = not active in a repeat; [ ] = dose if it differs, or a comment. Unless noted, calls come from the whole dose curve; as a rule, active = well fitted curve in the direction sought with a large enough effect; inconclusive = small, poorly fitted or top-dose-only effect, or another doubt; inactive = no such curve, though single readings can be large; an effect the other way counts as inactive or inconclusive.

SMILES	RORgamma inh	IL1B secr inh	VP16 counter	DT40 TDP1 CPT	ELG1 DNA repair	DT40 TDP1 no CPT
O=C(Cc1cccs1)N(CC1CCCO1)C1(C(=O)NC2CCCC2)CCCCC1 (stereo not given)	i	i	i	?	i	16µM
COCCN(C(=O)c1snc(C(N)=O)c1N)C(C(=O)NC1CCCCC1)c1ccc(N(C)C)cc1 (stereo not given)	i	i	i	i	i	15µM
CCOc1ccc(C(=O)NNC2CC(=O)N(Cc3ccc(Cl)cc3)C2=O)cc1OC (stereo not given)	3.2µM	i	1.3µM	i	i	i
Cc1cc(C)c(NC(=O)C(=O)NCC(c2cccnc2)N2CCN(c3ccccc3F)CC2)c(C)c1 (stereo not given)	nt	nt	nt	14.6µM	nt	14.6µM
O=C(c1ccc(F)cc1)N1CCN(S(=O)(=O)c2ccc(Br)cc2)CC1	?	i	i	?	i	?
COc1ccc(C(=O)COC(=O)[C@@H](NS(=O)(=O)c2ccccc2)C(C)C)cc1	nt	i	nt	i	?	?
COc1cccc(C(=O)Nc2ccc3c(c2)OC[C@H](C)N(C(=O)C2CCCC2)C[C@@H](C)[C@@H](OC)CN(C)C3=O)c1	nt	i	nt	?	nt	?
COc1ccc(-c2ccc3c(N)c(C(=O)c4ccc(OC)c(OC)c4)sc3n2)cc1	i	i	?	9.2µM!	?	9.2µM
CCCCc1nn2c(=O)cc(COC(=O)c3cccc(OC)c3)nc2s1	nt	nt	nt	?	nt	i
CC1CCCN(C(=S)SCC(=O)c2cc(Br)cc(Br)c2O)C1 (stereo not given)	?	i	i	4.1µM	i	2.9µM
Cc1cc(=O)n2c3ccccc3n(CC(O)CN3CCN(CCO)CC3)c2c1C#N (stereo not given)	i	?	i	i	?	i
CCOC(=O)c1[nH]c2ccc(F)cc2c1NC(=O)C(C)N1CCc2cc(OC)c(OC)cc2C1 (stereo not given)	i	i	i	?	4.1µM	?
O=C(Nc1ccc([N+](=O)[O-])cc1Cl)c1ccccc1O	nt	nt	nt	3.2µM	nt	3.2µM
COc1cc(C2NC(=O)CCC2[N+](=O)[O-])c(OC)cc1Br (stereo not given)	i	i	i	i	i	i
Cc1ccc(C)c(NC(=O)Cn2cc(C(=O)c3ccncc3)c(=O)c3cc(F)ccc32)c1	nt	nt	nt	i	nt	i
COc1ccc(NS(=O)(=O)c2cc(NC(=O)c3ccc(=O)[nH]n3)ccc2C)cc1	nt	i	nt	18µM	?	18µM
CCN(CC)c1ccc(C(=O)NCc2ccc3c(c2)CCN3C(C)=O)cc1	nt	nt	nt	i	nt	i
COc1ccc(CN2CCN(c3ncnc4sc5c(c34)CC(C)CC5)CC2)cc1F (stereo not given)	nt	nt	nt	15µM	nt	6.5µM
O=C(O)CCCC(=O)Nc1ccccc1SCCS(=O)(=O)c1ccc(Cl)cc1	i	i	i	i	i	i
O=C(CCc1nnc2n(Cc3ccccc3Cl)c(=O)c3ccccc3n12)Nc1ccc(F)cc1	nt	nt	nt	5.8µM	nt	5.17µM
O=C(Cn1cnc([N+](=O)[O-])c1)Nc1cc(Oc2ccc(Cl)cc2Cl)cc([N+](=O)[O-])c1	?	-58	?	16µM	i	16µM
Cc1cccc(Nc2nc(-c3ccc4c(c3)OCCO4)cs2)c1	i	i	i	i	?	i
CS(=O)(=O)N(CC(=O)NCc1ccc(Cl)cc1)C1CCCCC1	i	i	i	21µM	?	15µM
O=C(Nc1ccc(NC(=O)c2cccs2)c(Cl)c1)c1ccco1	i	i	i	?	i	?
O=C(Cn1ccn(-c2cccc(Cl)c2)c(=O)c1=O)NCCc1ccccc1	nt	nt	nt	i	nt	i
SMILES	RORgamma inh	IL1B secr inh	VP16 counter	DT40 TDP1 CPT	ELG1 DNA repair	DT40 TDP1 no CPT
O=C(CNS(=O)(=O)c1ccc(Br)cc1)N1CCN(c2ccc(F)cc2)CC1	i	i	i	?	?	18.4µM
O=C(CSc1nnc(NC(=O)c2ccc(F)cc2)s1)NC1CCCC1	i	i	i	i	?	i
Cc1csc(Nc2ccccc2)[n+]1C	i	i	i	i	i	i
COc1ccc(S(=O)(=O)N(Cc2nc(-c3ccccc3)no2)C2CCCCC2)cc1	nt	nt	nt	16µM	nt	9.2µM
COCc1ccc(CN2CCCC(C(=O)Nc3ccc(-c4cccc(OC)c4)cc3)C2)o1 (stereo not given)	i	i	i	?	i	15µM
Cc1ccc2sc(N(Cc3cccnc3)C(=O)CCOc3ccccc3)nc2c1C	nt	nt	nt	23µM	nt	18µM
N#Cc1ccc(C(=O)N2CCC3CC2c2cc(-c4ccc(F)cc4)ccc23)cc1 (stereo not given)	nt	i	nt	?	nt	?
CC1(C(=O)Nc2ccc3c(c2)OCO3)CCN1C(=O)Cc1cccc2ccccc12 (stereo not given)	nt	i	nt	21µM	nt	16µM
CCCCN(CC)C(=O)c1cc2c(=O)[nH]c3ccc(C)cc3c2s1	i	i	i	?	?	?
NC(=O)CC(NC(=O)c1cccc(Br)c1)c1ccc(NC2CCCCCCCCCCC2)c([N+](=O)[O-])c1 (stereo not given)	i	i	i	i	i	i
Cc1nn(-c2ccccc2)c(N)c1-c1ccccc1	i	i	?	i	?	i
CC(=O)Oc1ccc(N(C(C)=O)S(=O)(=O)c2ccccc2)c2ccccc12	nt	i	nt	20.6µM	nt	?
COc1cc(C(=O)Nc2ccc(N3CCN(C(=O)c4ccc(C)cc4)CC3)cc2)cc(OC)c1OC	i	i	i	21µM	i	15µM
CCCN(CCC)CCNC(=O)c1sc2nc3n(c(=O)c2c1C)CCCCC3	nt	nt	nt	?	nt	i
COc1ccc(C(C)=O)cc1CSc1nc(Nc2ccc(F)c(F)c2)c2ccccc2n1	nt	nt	nt	?	nt	23.1µM
COC(=O)c1ccc(NC(=O)c2cc[n+](Cc3ccccc3)cc2)cc1	i	i	i	i	i	i
Cc1ccc(C(=O)NCCC2=CCCCC2)cc1S(=O)(=O)N1CCCCC1	nt	-58	nt	?	i	?
C[C@@]12C=CC(=O)C=C1CC[C@H]1[C@H]3CC[C@](O)(C(=O)CO)[C@]3(C)CC(=O)[C@@H]12	i	nt	i	nt	nt	nt
CCN1CCN(C(=S)NCCc2ccccc2)CC1	i	i	i	i	?	i
COc1ccc(NC(=O)C[C@H]2C(=O)N(C3CCCCC3)C[C@@H]2c2ccc(OC)cc2)cc1	nt	i	nt	?	nt	?
Cn1c(SCc2ccccc2)nnc1-c1c[nH]c2ccccc12	i	i	?	?	?	?
CC1(C)CC(=O)C(N=Nc2cccc(S(=O)(=O)N3CCOCC3)c2)=C(O)C1	i	i	i	i	?	i
Cc1cc2oc(=O)sc2cc1NS(=O)(=O)c1cccc2cccnc12	i	-69	i	?	i	i
C[C@]12CCC(=O)CC1CCC1C2CC[C@@]2(C)C1CC[C@@]21CCO1 (stereo not given in full)	i	i	i	?	i	21µM
Cc1c(Cl)ccc2sc(N3CCN(C(=O)C(C)C)CC3)nc12	nt	nt	nt	12µM	nt	6.5µM

Assay outcomes as filed in PubChem.
